Among the test systems are DU-145 prostate; K-562 leukemia; MALME-3M melanoma; MDA-MB-231 breast; RXF 393 renal; SF-268 CNS; SF-295 CNS; SF-539 CNS; UACC-257 melanoma; M14 melanoma.
Experiment in all cases: NCI-60 one-dose screen, 48 h (100 = growth as untreated, 0 = no growth, -100 = all killed)
What all share (details): 10 µM unless noted

Compounds without any hit were thinned out: in the full panel of roughly 83,000, 20% have a hit.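 Values shown are percent growth following 48 h exposure of cells in 96-well plates to a single concentration of compound; below 10 was considered active.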 A number with no mark means an inactive call. Active and inactive are the calls of the source.

On to `CN(Cc1cnc2nc(N)nc(N)c2n1)c1ccc(C(=O)N[C@@H](CCc2nn[nH]n2)c2nn[nH]n2)cc1`, for which the growth in the experiment on DU-145 prostate is 32.8%; with K-562 leukemia, 18.1%; in the experiment with MALME-3M melanoma it was 68.9%; in the experiment with MDA-MB-231 breast, 111%; in the experiment on RXF 393 renal, 71.1%; in the experiment on SF-268 CNS, 39%. Also, the growth in the experiment with SF-295 CNS is 40.8%; in the experiment on SF-539 CNS, 46.6%; in the experiment on UACC-257 melanoma it was 55.8%; in the experiment on M14 melanoma, 29.8%.

For `COc1cc(C2CC(=O)Nc3c2c(C)nn3-c2nc3ccccc3[nH]2)cc2c1OCC(=O)N2` (stereo not given), the growth with DU-145 prostate is 111%; in the experiment on K-562 leukemia, 89.3%; in the experiment with MALME-3M melanoma, 117%; with MDA-MB-231 breast it was 55.8%; with RXF 393 renal, -0.584% (active); in the experiment with SF-268 CNS, 48.8%. Also, the growth with SF-295 CNS was 19.1%; in the experiment on SF-539 CNS, 50.6%; in the experiment with UACC-257 melanoma, 69.6%; in the experiment on M14 melanoma, 34.8%.

For `CC/C=C/C/C=C/C/C=C/C/C=C/C/C=C/C/C=C/CCC(=O)Nc1ccn([C@@H]2O[C@H](CO)[C@@H](O)C2(F)F)c(=O)n1`, the growth was 13.8% in the experiment with DU-145 prostate; 38.4% with K-562 leukemia; 64.3% in the experiment on MALME-3M melanoma; 54.9% with MDA-MB-231 breast; 24.9% in the experiment with RXF 393 renal; 19.1% in the experiment with SF-268 CNS. The growth is 16.2% with SF-295 CNS, 7.06% (active) in the experiment on SF-539 CNS, 48.2% in the experiment with UACC-257 melanoma and -22.7% (active) in the experiment with M14 melanoma.

Regarding `C[n+]1cc2c3c(ccc2c2ccc4cc5c(cc4c21)OCO5)OCO3`, the growth in the experiment with DU-145 prostate was -94.4% (active); in the experiment with K-562 leukemia, -5.22% (active); in the experiment with MALME-3M melanoma, -76.9% (active); in the experiment on MDA-MB-231 breast, -76.2% (active); in the experiment with RXF 393 renal it was -77.1% (active); in the experiment on SF-268 CNS, -93.1% (active). In addition, the growth with SF-295 CNS was -63.1% (active); in the experiment on SF-539 CNS, -71.8% (active); in the experiment with UACC-257 melanoma, -87.6% (active); with M14 melanoma it was -76.8% (active).

As for `NC1=NCc2nc3ccccc3c(=O)n2C1`, the growth with DU-145 prostate was 113%; in the experiment on K-562 leukemia it was 87.3%; in the experiment with MALME-3M melanoma it was 104%; in the experiment with MDA-MB-231 breast it was 85.7%; with RXF 393 renal, 91.4%; with SF-268 CNS, 112%. The growth in the experiment with SF-295 CNS is 96.1%; in the experiment with SF-539 CNS, 107%; with UACC-257 melanoma it was 95.1%; in the experiment with M14 melanoma, 102%.

As to `CC(=O)[C@@H]1CC[C@]2(COS(=O)(=O)c3ccc(C)cc3)CC[C@]3(C)[C@H](CC[C@@H]4[C@@]5(C)CCCNC(C)(C)[C@@H]5CC[C@]43C)[C@@H]12`, the growth in the experiment on DU-145 prostate was 86.6%; in the experiment with K-562 leukemia, 2.27% (active); with MALME-3M melanoma, 88.1%; in the experiment on MDA-MB-231 breast it was 96.4%; in the experiment with RXF 393 renal, 63.9%; in the experiment with SF-268 CNS, 73.2%. The growth with SF-295 CNS was 101%; with SF-539 CNS it was 77.4%; with UACC-257 melanoma, 49.9%; in the experiment with M14 melanoma, 79%.

For the compound `COc1ccc(-c2nc(SC(C)C)nc(NNC(N)=S)c2C#N)cc1`, the growth in the experiment on DU-145 prostate was 77.7%; with K-562 leukemia, 16.9%; in the experiment on MALME-3M melanoma it was 51.7%; in the experiment on MDA-MB-231 breast, 43.3%; in the experiment on RXF 393 renal it was 63.7%; in the experiment on SF-268 CNS, 62.5%. The growth in the experiment with SF-295 CNS was 55.2%; with SF-539 CNS, 50.1%; with UACC-257 melanoma, 82.7%; in the experiment on M14 melanoma, 53.8%.

As to `CC(CCc1ccc(Cl)c(Cl)c1)NCc1ccc(C(C)(C)C)cc1` (stereo not given), the growth is 101% with DU-145 prostate; 25.2% in the experiment on K-562 leukemia; 97.6% in the experiment with MALME-3M melanoma; 72.9% with MDA-MB-231 breast; 89.6% in the experiment with RXF 393 renal; 92.9% in the experiment with SF-268 CNS. For the same compound, the growth is 112% in the experiment on SF-295 CNS, 96.8% with SF-539 CNS, 64.5% in the experiment on UACC-257 melanoma and 86.1% with M14 melanoma.

Consider `COc1cccc(Nc2nccc(Nc3ccc4[nH]ncc4c3)n2)c1`, for which the growth in the experiment with DU-145 prostate was -59.1% (active); in the experiment on K-562 leukemia it was -9.77% (active); with MALME-3M melanoma, -48.7% (active); in the experiment on MDA-MB-231 breast it was 15%; in the experiment on RXF 393 renal it was 18.4%; in the experiment with SF-268 CNS, 26.3%. Moreover, the growth in the experiment on SF-295 CNS is 16.2%; in the experiment on SF-539 CNS it was 13.9%; in the experiment with UACC-257 melanoma, 11.2%; in the experiment on M14 melanoma, -74.2% (active).

For the compound `C=CCNc1nc(NN2C(=O)c3cccc4cccc(c34)C2=O)nc(-n2cnc3ccccc32)n1`, the growth in the experiment with DU-145 prostate is 97.9%; in the experiment on K-562 leukemia, 9.94% (active); in the experiment on MALME-3M melanoma it was 93.5%; in the experiment on MDA-MB-231 breast, 68.3%; with RXF 393 renal, 50.3%; with SF-268 CNS, 65%. Also, the growth in the experiment on SF-295 CNS is 76.5%; in the experiment with SF-539 CNS it was 50.4%; in the experiment with UACC-257 melanoma, 102%; in the experiment with M14 melanoma, 97.9%.

Consider `CC/C=C\C[C@H](O)C/C=C1/C(=O)C=C[C@@H]1C/C=C\CCCCO`, for which the growth is 28.3% in the experiment with DU-145 prostate; 6.44% (active) with K-562 leukemia; 34.7% in the experiment on MALME-3M melanoma; 8.29% (active) in the experiment with MDA-MB-231 breast; 56.1% with RXF 393 renal; 78.3% with SF-268 CNS. Also, the growth is 10.6% with SF-295 CNS, 14.5% in the experiment with SF-539 CNS, 34% in the experiment on UACC-257 melanoma and 16.4% in the experiment on M14 melanoma.

For `Cc1cccc(-c2nc(N(C)c3ccc4ncsc4c3)c3ccccc3n2)n1`, the growth is 94.1% in the experiment with DU-145 prostate; 21.6% with K-562 leukemia; 79.5% in the experiment with MALME-3M melanoma; 63.6% with MDA-MB-231 breast; 84.3% in the experiment with RXF 393 renal; 94.1% with SF-268 CNS. Moreover, the growth in the experiment with SF-295 CNS is 77%; in the experiment with SF-539 CNS, 92.1%; in the experiment with UACC-257 melanoma, 76.1%; in the experiment with M14 melanoma, 54.1%.

Regarding `N#Cc1nc2c(S(=O)(=O)c3ccc(Cl)cc3)c(N)n(Nc3cccc(Cl)c3)c2nc1C#N`, the growth was 16.2% in the experiment with DU-145 prostate; 25.9% with K-562 leukemia; 25.3% with MALME-3M melanoma; 58.8% with MDA-MB-231 breast; 46.3% in the experiment on RXF 393 renal; 53.8% with SF-268 CNS. Besides, the growth in the experiment on SF-295 CNS was 48.9%; with SF-539 CNS, 38.9%; in the experiment with UACC-257 melanoma it was 47.9%; with M14 melanoma it was 79%.

For the origin of these results see PubChem BioAssay (NCI).
